Source: PubChem (Sanford-Burnham Center for Chemical Genomics)
The list is not random: actives were taken first. Their share in the collection is about 31%.
CYP2C9 activ: activators of human CYP2C9. 96,000 compounds, 1.4% hits. activation factor at 5 µM. AID 1024. recombinant CYP2C9, luciferin-H conversion, luminescence; active compounds read high; factor 1 = untreated enzyme, 0 = blocked;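 active means activation factor of 2 or more for CYP2C9 at a 5 µM dose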;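 further: 0 = sulfaphenazole-blocked wells and 1 = vehicle-only wells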
CYP2C19 activ: cytochrome P450 2C19 (human) activation; P33261; recombinant CYP2C19, luciferin-H EGE luminescence; active compounds read high; 0 = fully inhibited enzyme, 1 = untreated enzyme; activation factor at 5 µM; 96,000 tested, under 10 active; AID 1025;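 active means activation factor of at least 2 at 5 µM in the primary screen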;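 further: 0 = wells with 2.5 mM tranylcypromine and 1 = vehicle-only wells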
Target sequence (P33261 whole entry, looked up): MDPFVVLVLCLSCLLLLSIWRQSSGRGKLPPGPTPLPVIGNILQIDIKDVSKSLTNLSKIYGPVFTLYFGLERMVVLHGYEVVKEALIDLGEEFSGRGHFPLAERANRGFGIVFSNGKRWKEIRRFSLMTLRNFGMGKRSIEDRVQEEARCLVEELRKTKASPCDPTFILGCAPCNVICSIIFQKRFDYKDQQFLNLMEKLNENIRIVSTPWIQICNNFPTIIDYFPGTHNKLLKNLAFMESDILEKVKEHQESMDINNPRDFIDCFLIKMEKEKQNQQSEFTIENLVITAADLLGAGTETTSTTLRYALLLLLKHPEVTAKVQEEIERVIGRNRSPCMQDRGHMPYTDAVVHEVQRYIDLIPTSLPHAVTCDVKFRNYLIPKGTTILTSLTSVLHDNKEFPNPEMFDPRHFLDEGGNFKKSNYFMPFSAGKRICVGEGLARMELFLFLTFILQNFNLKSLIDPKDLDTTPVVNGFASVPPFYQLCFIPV
CYP2C9 inh: blocks human cytochrome P450 2C9; P11712; CYP2C9 Supersomes, luciferin-H conversion, luminescence; inhibition, % at 5 µM; 96,000 compounds, 20% hits;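 active means blocking of liver enzyme CYP2C9 beyond about 50% at 5 µM, limit read from the data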
CYP2C19 inh: inhibitors of human CYP2C19 | CYP2C19 Supersomes, luciferin-H EGE luminescence, 30 min | inhibition, % at 5 µM | 96,000 compounds, 21% hits;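 active means CYP2C19 inhibition above a set limit at 5 µM in the primary screen, cut at about 50% in these data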;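 further: plate controls were negative control wells for no effect and 2.5 mM tranylcypromine positive control for full effect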
Starred values were filed as active, the others as inactive.

SMILES | CYP2C9 activ | CYP2C19 activ | CYP2C9 inh | CYP2C19 inh
CNc1nc(-c2ccc([N+](=O)[O-])cc2)cs1 | 1 | 0.6 | -1.6 | 43.5
O=C(Nc1ccc(F)cc1)N1CCN2C(=O)c3ccccc3C12c1ccccc1 (configuration not stated) | 0.5 | 0.5 | 49.8 | 51.3*
O=C(NCc1ccco1)c1cc2nc(C3CC3)cc(C(F)(F)F)n2n1 | 0.7 | 0.9 | 27.7 | 6.4
COc1ccc(NC(=O)CN2CCN(CC(=O)Nc3cc(OC)cc(OC)c3)CC2)cc1 | 0.4 | 0.4 | 61.2* | 55.5*
COC(=O)c1c(C)cc(C)n2c1nc1ccccc12 | 1 | 1 | 2.3 | -1.2
CS(=O)(=O)N1CCCC(C(=O)NCc2cccs2)C1 (configuration not stated) | 1 | 1 | 2.9 | -0.2
Cc1nn(C(=O)CN2C(=O)c3ccccc3C2=O)c(C)c1Br | 1 | 1 | -0.8 | -1.5
O=C(CCCn1c(SCC(=O)NCC2CCCO2)nc2ccccc2c1=O)NCC1CCCO1 (configuration not stated) | 0.6 | 0.8 | 43.5 | 24.1
CCc1ccc2[nH]c(=O)c(CN(Cc3ccccc3OC)Cc3nnnn3Cc3ccco3)cc2c1 | 0 | 0.4 | 96.3* | 57.9*
Cn1c(N)c(C(=O)COC(=O)CCc2c[nH]c3ccccc23)c(=O)n(C)c1=O | 1.7 | 0.4 | -70.5 | 60.1*
O=C(COC(=O)c1ccc(S(=O)(=O)N2CCCC2)cc1)NCc1ccc(Cl)cc1 | 0.5 | 0.6 | 54.0* | 45.0
N#Cc1c2n(c3c(=O)n(Cc4ccccc4Cl)cnc13)CCCC2 | 0.1 | 0 | 91.7* | 99.2*
COc1ccccc1OCC(=O)Nc1sc2c(c1C(=O)NCC1CCCO1)CCC2 (configuration not stated) | 0 | 0.5 | 95.9* | 52.1*
Cc1ccc(C(C)NC(=O)c2c(C)noc2C)cc1C (configuration not stated) | 0.8 | 0.4 | 24.1 | 60.9*
Cc1csc(SCC(=O)Nc2nc3ccccc3s2)n1 | 0.1 | 0.1 | 94.4* | 92.1*
CCOC(=O)c1ccc2c(c1)NC(=O)C(N1CCN(c3ccc(OC)cc3)CC1)S2 (configuration not stated) | 1 | 1.1 | 0.8 | -13.7
CSc1nnc(-c2cnccn2)n1Cc1ccccc1 | 1 | 0.8 | 3.9 | 21.5
COc1ccc(/C=C/C(=O)OC(C)CN2CCOCC2)cc1 (configuration not stated) | 0.9 | 1 | 13.7 | -4.1
Cc1ccc(NC(=S)N2CCC(N(C)CC3CCCO3)CC2)c(C)c1 (configuration not stated) | 1.1 | 1.1 | -5.8 | -6.7
CCc1ccc(Nc2nc(N)nc(CSc3nnnn3-c3ccccc3)n2)cc1 | 0.9 | 0.9 | 12.2 | 10.2
CC(=O)Nc1ccc(S(=O)(=O)N[C@H](C(=O)O)C(C)C)cc1 | 1.1 | 1 | -6.0 | -4.4
COC(=O)c1ccccc1NC(=O)/C=C/c1cc(OC)c(OC)c(OC)c1 | 1 | 0.9 | 1.1 | 6.5
O=C(NC1CCCc2ccccc21)C1CCN(c2c3c(nc4ncnn24)CCC3)CC1 (configuration not stated) | 0.8 | 1.1 | 21.3 | -11.4
Cc1cc(C)nc(SCC(=O)Nc2ccc(N3CCOCC3)c(Cl)c2)n1 | 0.5 | 0.6 | 52.5* | 35.5
Cc1cccc(N(CC(=O)NC2CCCC2)C(=O)CS(=O)CC(=O)Nc2ccc3c(c2)OCO3)c1 (configuration not stated) | 0.1 | 0.7 | 88.4* | 35.0
SMILES | CYP2C9 activ | CYP2C19 activ | CYP2C9 inh | CYP2C19 inh
CC1CCN(CCC(=O)N2CCCc3c2c(=O)oc2ccc(O)cc32)CC1 | 1.3 | 0.9 | -28.9 | 5.5
C/C(N)=C(/C#N)C(=O)CSc1nnc(SCc2ccc(Cl)cc2)s1 | 0.3 | 0.7 | 70.6* | 30.8
C=C(C)Cn1c(-c2ccccc2)nc2ccccc21 | 0.6 | 0.3 | 41.6 | 69.4*
C/C(CC1(O)C(=O)N(Cc2ccccc2)c2ccccc21)=N\O (configuration not stated) | 0.9 | 0.5 | 8.0 | 50.3*
Cc1ccc(-n2nc(C(=O)O)c3ccccc3c2=O)cc1C | 0.9 | 1.1 | 14.6 | -11.8
FC(F)(F)c1cc(-c2cccs2)nc(N2CCOCC2)n1 | 0.7 | 0.9 | 29.9 | 8.9
CC/C(C)=C1\SC(N2CCN(c3cccc(C(F)(F)F)c3)CC2)=NC1=O | 1.9 | 0.8 | -86.2 | 16.0
O=C(c1ccc(F)cc1)C(CN1CCOCC1)c1ccccc1 (configuration not stated) | 0.9 | 0.4 | 12.4 | 59.2*
CCn1c(SCC(=O)NCCOC)nc2sc(C)c(C)c2c1=O | 1.1 | 1.1 | -11.7 | -8.9
COc1ccccc1-c1ccc(=O)n(CC(=O)Nc2ccc(C(=O)N3CCCC3)cc2)n1 | 1 | 0.9 | -3.6 | 9.6
COc1ccc(-c2nc(N)n(C(=O)Cc3ccccc3)n2)cc1 | 0.9 | 0.9 | 10.6 | 9.6
S=c1nc(-c2ccco2)[nH][nH]1 | 1 | 1 | 3.5 | 2.4
CCOC(=O)C1CCN(C(=O)CCc2c(C)nc3cc(-c4ccccc4)nn3c2C)CC1 | 0.6 | 0.7 | 35.8 | 31.8
O=C(O)CNC(=O)C1COc2ccccc2O1 (configuration not stated) | 0.7 | 0.9 | 25.9 | 8.4
COc1ccc(-c2c3c(nc4sc5c(=O)[nH]c(C)nc5c24)CCC3)cc1 | 0.4 | 1.1 | 56.6* | -5.3
CCOC(=O)C(C(=O)NCc1ccc(F)cc1)c1ncc(C(F)(F)F)cc1Cl (configuration not stated) | 1 | 0.8 | 4.4 | 22.2
COc1ccc(C)cc1S(=O)(=O)NC1CCCC1 | 0.7 | 0.2 | 26.3 | 83.4*
Cc1ccc(-c2nnn(CC(=O)N(Cc3ccccc3)C(C(=O)NC(C)(C)C)c3ccncc3)n2)o1 (configuration not stated) | 0.6 | 0.5 | 44.0 | 50.2*
COc1ccccc1NC(=O)c1sc2ncn(Cc3ccc(C)cc3)c(=O)c2c1C | 1.4 | 0.2 | -41.5 | 83.5*
CCN(CC)c1ccc(NC(=O)c2cccc(OC)c2)c(C)c1 | 2.5* | 1 | -149.7 | -3.0
CC(C)(C)N=Cc1cc(-c2ccccc2)sc1O | 0.9 | 0.9 | 5.8 | 8.2
O=C(CN1CCC(O)(c2ccccc2F)CC1)NCCc1c[nH]c2ccccc12 | 0.2 | 0.9 | 80.3* | 9.8
Cn1c(=O)c2cc(NC(=O)c3ccccc3Cl)c(=O)oc2n(C)c1=O | 0.8 | 1 | 18.1 | -0.6
COc1ccc2cc(CN(CC3COCCO3)S(=O)(=O)c3ccc(Cl)cc3)c(=O)[nH]c2c1 (configuration not stated) | 0.4 | 0.8 | 59.5* | 21.5
COc1ccc2sc(NC(=O)c3ccco3)nc2c1 | 0.8 | 0.8 | 22.0 | 21.7
SMILES | CYP2C9 activ | CYP2C19 activ | CYP2C9 inh | CYP2C19 inh
O=C(Oc1cccc(N2C(=O)CCC2=O)c1)C1CC(=O)N(c2ccc(F)cc2)C1 (configuration not stated) | 0.9 | 1.1 | 7.6 | -13.4
Cc1cc2c(cc1C)CSC(c1ccc3ccccc3c1O)SC2 | 0.1 | 0.5 | 91.6* | 52.6*
Cc1cc(C)c2c(-n3cccc3)nn(C)c2n1 | 1 | 0.6 | 2.8 | 38.5
Cc1ccc(-n2sc3ccccc3c2=O)cc1S(=O)(=O)N1CCCCC1 | 0.1 | 0.7 | 89.1* | 30.3
N/C(Cc1ccc(Cl)cc1)=N\OC(=O)c1ccccc1 | 0.4 | 0.3 | 63.4* | 66.1*
CCN(c1ccccc1)S(=O)(=O)c1cc(OC)ccc1OC | 0.3 | 0.1 | 69.4* | 90.1*
COc1ccc(C(=S)N2CCOCC2)cc1OC(=O)c1cc([N+](=O)[O-])c(C)c([N+](=O)[O-])c1 | 0.7 | 1 | 25.7 | -0.4
O=C(NCc1ccncc1)Nc1ccc(F)cc1 | 0.2 | 0.1 | 79.4* | 92.2*
COc1ccc(NC(=O)c2ccc(CNc3c(NC4CCCCC4)c(=O)c3=O)cc2)c(OC)c1 | 0.3 | 0.9 | 70.3* | 14.8
COc1ccc(OC)c2sc(NC(=O)c3ccc(S(=O)(=O)N4CCOCC4)cc3)nc12 | 0.8 | 0.9 | 16.7 | 6.4
CCOC(=O)c1c(C)[nH]c(C(=O)C(C)OC(=O)c2cccc(OCc3c(C)noc3C)c2)c1C (configuration not stated) | 0.1 | 0.2 | 89.7* | 78.6*
O=C(NC1(C(=O)NC2CCCC2)CCCCC1)c1ccc2c(c1)OCO2 | 1 | 1 | -0.8 | 3.4
